Unmarked numbers belong to inactive results. Results filed as inconclusive are left out. Active and inactive are the calls of the source. Unless noted, calls follow the shape of the dose curve; as a rule, active = well fitted curve in the direction sought with a large enough effect in the repeat runs; inconclusive = weak or mixed curves; inactive = no such curve, though single readings can be large; an effect the other way counts as inactive or inconclusive.

Assay [1] in a line: qHTS assay to identify small molecule agonists of the hypoxia (HIF-1) signaling pathway - cell viability counter screen (AID 1224844; calls by dose curve; also: nearly all actives have a fitted effect of over 50% in size; also: potency is read from the fitted curve at half-maximal effect). The essentials:
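CellTiter-Glo luminescence read-out, 30 min RT, taken in the same wells as the beta-lactamase HRE reporter assay; HRE-bla ME-180 cells, 0.5% dialyzed FBS, 17 hr compound treatment at 37C, 5% CO2.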
For orientation: qHTS replaces the single test concentration by a dilution series.

A short description of assay [2]: qHTS assay to identify small molecule agonists of H2AX (AID 1224845; active = well fitted activation curve with a large enough effect in the signal ratio in the repeat runs, not every such curve was filed as active; the % refers to the signal ratio; also: potency is read from the fitted curve at half-maximal effect). In a few lines:
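Phospho-H2AX Ser139 measured by HTRF (ex 320 nm; em 665 and 620 nm) after 24 hr antibody incubation. Compounds, 15 concentrations, 0.76% DMSO, were applied to CHO-K1 cells for 3hr at 37C before lysis.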

The nature of assay [3]: qHTS assay to identify small molecule agonists of the hypoxia (HIF-1) signaling pathway (AID 1224846; active = well fitted activation curve with a large enough effect in the signal ratio in the repeat runs, not every such curve was filed as active; the % refers to the signal ratio; also: % is scaled to controls: 0 for no effect and ±100 for the full control effect). The essentials: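 Beta-lactamase FRET read-out (CCF4-AM substrate) from ME-180 cells carrying an HRE-driven bla reporter, after 17 hrs compound exposure at 37C/5% CO2. Cells were seeded at 2,000 per well in 0.5% dialyzed FBS medium and preincubated 5 hrs.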
A short description of assay [4]: qHTS assay to identify small molecule agonists of H2AX - cell viability counter screen (AID 1224847; calls by dose curve; also: nearly all actives have a fitted effect of over 30% in size; also: potency is read from the fitted curve at half-maximal effect). In a few lines:
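Quantitative HTS viability measurement: CHO-K1 wild-type cells in serum (10% FBS) medium, short 3 hr drug exposure at 37C with 0.76% DMSO, CellTiter-Glo luminescent detection.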

A short description of assay [5]: qHTS RealTime-Glo MT Cell Viability Assay in HEK293 cells - 32 hour (AID 1224868). Also: nearly all actives have a fitted effect of over 50% in size. Also: potency is read from the fitted curve at half-maximal effect. The essentials:
(§1)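 Cells + reagent dispensed (600 cells/well, HEK293) → 5 h at 37 C/5% CO2 → 23 nL compound in DMSO pinned → 40 h at 37 C → luminescence read at 0, 8, 16, 24, 32, 40 h.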

Assay [6] is described as follows: A CellTox Green Cytotoxicity Assay to monitor cytotoxicity in HEK293 cells - 0 hour (AID 1224869). Also: % is scaled to controls: 0 for no effect and ±100 for the full control effect; nearly all actives have a fitted effect of over 50% in size. In a few lines: (§2)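 Read-out: fluorescence of a cell-impermeant cyanine dye staining DNA of dead cells, proportional to cytotoxicity. HEK293, 600 cells/well with reagent, compound (23 nL DMSO) added after 5 h; reads at 0, 8, 16, 24, 32, 40 h.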
Assay [7] is described as follows: qHTS RealTime-Glo MT Cell Viability Assay in HepG2 cells - 40 hour (AID 1224870). Also: nearly all actives have a fitted effect of over 50% in size. Also: potency is read from the fitted curve at half-maximal effect. In a few lines:
(§3)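 Real-time viability: cells seeded at 600 per well together with NanoLuc and cell-permeant prosubstrate, compounds added after 5 h incubation. Luminescence tracked at 0, 8, 16, 24, 32 and 40 h of exposure.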

Assay [8] can be described thus: A CellTox Green Cytotoxicity Assay to monitor cytotoxicity in HEK293 cells - 40 hour (AID 1224871). Also: nearly all actives have a fitted effect of over 45% in size. Also: potency is read from the fitted curve at half-maximal effect. The essentials:
as §2

Assay [9] is described as follows: qHTS RealTime-Glo MT Cell Viability Assay in HEK293 cells - 16 hour (AID 1224872). Also: nearly all actives have a fitted effect of over 50% in size. Also: potency is read from the fitted curve at half-maximal effect. In a few lines: as §1
Assay [10] can be described thus: qHTS RealTime-Glo MT Cell Viability Assay in HepG2 cells - 8 hour (AID 1224873). Also: nearly all actives have a fitted effect of over 55% in size. Also: potency is read from the fitted curve at half-maximal effect. In a few lines: as §3
Assay [11] can be described thus: qHTS RealTime-Glo MT Cell Viability Assay in HEK293 cells - 40 hour (AID 1224874). Also: nearly all actives have a fitted effect of over 50% in size. Also: potency is read from the fitted curve at half-maximal effect. As to max response: % is scaled to controls: 0 for no effect and ±100 for the full control effect. To be noted: RealTime-Glo luminescence; max response: active compounds read low. The essentials: (§4)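 Luminescence readout at each listed time point; HEK293, 600 cells/well, RealTime-Glo MT reagent added with cells; compounds pinned (23 nL in DMSO) after 5 h at 37 C; continuous culture at 37 C.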

Assay [12] can be described thus: A CellTox Green Cytotoxicity Assay to monitor cytotoxicity in HEK293 cells - 24 hour (AID 1224875). Also: nearly all actives have a fitted effect of over 45% in size. Also: potency is read from the fitted curve at half-maximal effect. As to activity change: % is scaled to controls: 0 for no effect and ±100 for the full control effect. The essentials:
as §2

Assay [13] can be described thus: A CellTox Green Cytotoxicity Assay to monitor cytotoxicity in HepG2 cells - 16 hour (AID 1224876). Also: nearly all actives have a fitted effect of over 45% in size. Also: potency is read from the fitted curve at half-maximal effect. The essentials: (§5)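 HepG2, 600 cells/well premixed w/ CellTox Green; 5 h settle, 37 C/5% CO2; pintool cpd add (DMSO); 37 C, 40 h; fluorescence read at 0, 8, 16, 24, 32, 40 h.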
A short description of assay [14]: A CellTox Green Cytotoxicity Assay to monitor cytotoxicity in HepG2 cells - 24 hour (AID 1224878). Also: nearly all actives have a fitted effect of over 45% in size. Also: potency is read from the fitted curve at half-maximal effect. As to Cytotoxicity: % is scaled to controls: 0 for no effect and ±100 for the full control effect. In a few lines:
as §5

Assay [15] can be described thus: A CellTox Green Cytotoxicity Assay to monitor cytotoxicity in HepG2 cells - 40 hour (AID 1224879). Also: nearly all actives have a fitted effect of over 40% in size. Also: potency is read from the fitted curve at half-maximal effect. The essentials:
as §5

Assay [16] is described as follows: qHTS RealTime-Glo MT Cell Viability Assay in HEK293 cells - 0 hour (AID 1224880). In a few lines:
as §4

Assay [17] is described as follows: qHTS RealTime-Glo MT Cell Viability Assay in HepG2 cells - 24 hour (AID 1224867). Also: nearly all actives have a fitted effect of over 50% in size. Also: potency is read from the fitted curve at half-maximal effect. In a few lines: (§6)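 Real-time, nonlytic viability: 600 HepG2 cells/well mixed with NanoLuc enzyme plus prosubstrate; 5 h settle, compound (DMSO) added by pintool; luminescence monitored over 40 h at 37 C.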
Assay [18] is described as follows: qHTS RealTime-Glo MT Cell Viability Assay in HepG2 cells - 32 hour (AID 1224877). Also: nearly all actives have a fitted effect of over 55% in size. Also: potency is read from the fitted curve at half-maximal effect. The essentials:
as §6

Assay [19] is described as follows: qHTS assay to identify small molecule antagonists of the estrogen related receptor (ERR) signaling pathway from Tox21 library (AID 1224848). In a few lines: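 Luciferase luminescence (ONE-Glo, 30 min room temperature) was the read-out. Cells of the NTP-supplied ERR line, 2,000 per well, were given 6 h at 37 C before compound addition in DMSO and 18 h exposure at 37 C.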

The nature of assay [20]: qHTS assay to identify small molecule agonists of the estrogen related receptor (ERR) signaling pathway from Tox21 library (AID 1224849; calls by dose curve; also: % is scaled to controls: 0 for no effect and ±100 for the full control effect; nearly all actives have a fitted effect of over 15% in size). To be noted: ERR reporter cell line, ONE-Glo luciferase, 18 h; at 92.4 µM (top of the series) unless noted. The essentials:
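Luminescence readout (ONE-Glo, 30 min RT) after 18 h compound exposure at 37 C of NTP-supplied ERR reporter cells; cells were plated 6 h before compound addition by pin tool.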

As to `CN1C2CCC(C)(C)C1CC(OC(=O)C(O)(c1cccs1)c1cccs1)C2` (configuration not stated), the Potency result in assay [1], in assay [2], in assay [3], in assay [4], in assay [5] and in assay [6] was “inactive” throughout. The Potency entry in assay [7], in assay [8], in [9], in assay [10], in assay [12] and in assay [13] was “inactive” throughout. Also, the Potency result in assay [14], in assay [15] and in [16] was “inactive” throughout. In addition, in assay [11], the max response was -25.3%.
Regarding `O.O.O.O.O.O.O=S(=O)([O-])[O-].[Ni+2]`, the Potency entry in assay [1], in assay [2], in assay [3], in assay [4], in [17] and in assay [5] was “inactive” each time. The Potency result in assay [6], in [8], in [9], in [10], in assay [12] and in [13] was “inactive” each time. Besides, the Potency entry in assay [18], in [14] and in [15] was “inactive” each time. Further, the max response in assay [11] is -26.5%.
For the compound `CSC1=N[C@@](C)(c2ccccc2)C(=O)N1Nc1ccccc1`, the Potency entry in assay [1], in [2], in assay [3], in [17], in [5] and in assay [6] was “inactive” each time. The Potency result in assay [7], in [8], in assay [9], in [10], in assay [12] and in assay [13] was “inactive” throughout. The Potency entry in assay [18], in [14] and in assay [15] was “inactive” each time.
In the case of `COP(=O)(OC)Oc1ccc([N+](=O)[O-])cc1`, the Potency result in [1], in [2], in [4], in [17], in [5] and in [6] was “inactive” in each case. In addition, the Potency result in [7], in assay [8], in [9], in assay [10], in assay [12] and in [13] was “inactive” each time. Further, the Potency entry in [18], in assay [14] and in assay [15] was “inactive” in each case. Besides, in [19], the Potency is 30600 nM (active). Further, the activity change, positive = activation in [20] is -54.1%. The max response in [11] was -20.5%.
Regarding `[F][Sn]([c]1ccccc1)([c]1ccccc1)[c]1ccccc1`, the Potency was 549 nM (active) in assay [1]; 1420 nM (active) in assay [2]; 22500 nM (active) in assay [4]; 436 nM (active) in assay [17]; 436 nM (active) in assay [5]; 219 nM (active) in [7]. The Potency is 1550 nM (active) in assay [8]; 549 nM (active) in [9]; 1740 nM (active) in [10]; 436 nM (active) in [11]; 3470 nM (active) in [12]; 1740 nM (active) in assay [13]. Besides, the figures for the Potency in assay [18], in assay [14] and in assay [15] were 347 nM (active), 2190 nM (active) and 692 nM (active), respectively. In addition, in assay [20], the activity change, positive = activation is -81.3%. Besides, the Potency entry in assay [6] and in assay [16] was “inactive” in each case.
As to `C[N+]1(C)[C@@H]2CC[C@H]1CC(OC(=O)C(CO)c1ccccc1)C2` (some centres not stated), the Potency entry in assay [1], in assay [2], in [4], in assay [5], in [6] and in assay [8] was “inactive” each time. In addition, the Potency entry in assay [9], in assay [10], in assay [13], in assay [14], in [15] and in assay [16] was “inactive” throughout. In assay [7], the Potency is 23900 nM (active). Also, the max response in assay [11] is 8.28%.

The values above are taken from PubChem BioAssay (Tox21).
